The subject of assay [1] is Neuro-2a. The assay can be described thus: neurite formation score, plate-normalized to DMSO control mean 5.04 (score (0-8 scale)); higher = more or longer neurites. The settings on record: 1 µM. The protocol: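 Neuro-2a mouse neuroblastoma cells in PLL-coated 96-well plates were pre-treated for 1 h in DMEM(+) with each kinase inhibitor at 1 µM, then switched to serum-free DMEM(-) with inhibitor to induce neurite outgrowth and fixed about 2-3 h later. Three blinded observers scored neurite formation from 0 (no neurites) to 8 (long neurites on almost all cells).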

In assay [2] the test system is Neuro-2a. The assay is described as above. Particulars: 0.1 µM. The protocol: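 Neuro-2a mouse neuroblastoma cells in PLL-coated 96-well plates were pre-treated for 1 h in DMEM(+) with each kinase inhibitor at 0.1 µM, then switched to serum-free DMEM(-) with inhibitor to induce neurite outgrowth and fixed about 2-3 h later. Three blinded observers scored neurite formation from 0 (no neurites) to 8 (long neurites on almost all cells).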

As to `CS(=O)(=O)CCNCc1ccc(-c2ccc3ncnc(Nc4ccc(OCc5cccc(F)c5)c(Cl)c4)c3c2)o1` [Lapatinib], the neurite formation score with Neuro-2a [1] turned out to be 4.24; with Neuro-2a [2], 4.88.
The corresponding values for `O=c1cc(N2CCOCC2)oc2c(-c3ccccc3)cccc12` are 5.24 and 4.21.
The corresponding values for `CC(C)(C)c1ccc(S(=O)(=O)/C=C/C#N)cc1` are 4.21 and 4.75.
With `Nc1ncnc2c1c(-c1cnc3[nH]ccc3c1)nn2C1CCCC1`, the neurite formation score stood at 3.21 with Neuro-2a [1] and 4.42 with Neuro-2a [2].
For the molecule `CO[C@H]1C[C@@H]2CC[C@@H](C)[C@@](O)(O2)C(=O)C(=O)N2CCCC[C@H]2C(=O)O[C@H]([C@H](C)C[C@@H]2CC[C@@H](OCCO)[C@H](OC)C2)CC(=O)[C@H](C)/C=C(\C)[C@@H](O)[C@@H](OC)C(=O)[C@H](C)C[C@H](C)/C=C/C=C/C=C/1C` [Everolimus (RAD001)], the neurite formation score in the assay with Neuro-2a [1] was determined as 4.57; in the assay on Neuro-2a [2], 5.54.
Consider `CCOC(=O)c1cnc2ccc(-c3cncc(NS(=O)(=O)c4ccccc4)c3)cn12`, for which the neurite formation score in the assay on Neuro-2a [1] is -0.457; in the assay on Neuro-2a [2] it was 0.0843.
Take `Cc1nc(-c2cn3c(n2)-c2ccc(-c4cnn(C(C)(C)C(N)=O)c4)cc2OCC3)n(C(C)C)n1`: the neurite formation score with Neuro-2a [1] was found to be 5.29; with Neuro-2a [2], 4.92.
The corresponding values for `c1cn2cc(-c3ccc4cn[nH]c4c3)nc(Nc3ccc(N4CCOCC4)cc3)c2n1` are 4.54 and 5.08.
For `COc1cc2ncnc(Nc3ccc(O)cc3)c2cc1OC`, the neurite formation score in the assay with Neuro-2a [1] turned out to be 5.02; with Neuro-2a [2], 4.25.
For `Nc1cc(C(F)(F)F)c(-c2cc(N3CCOCC3)nc(N3CCOCC3)n2)cn1`, the neurite formation score in the assay on Neuro-2a [1] worked out at 5.24; with Neuro-2a [2] it was 2.71.
The corresponding values for `C=CC(=O)Nc1ccc(CN2C(=O)N(c3cc(OC)cc(OC)c3)Cc3cnc(Nc4ccc(N5CCN(C)CC5)cc4)nc32)cc1` are 4.63 and 4.25.
Take `CN(C)C1CCN(C(=O)c2ccc(NC(=O)Nc3ccc(-c4nc(N5CCOCC5)nc(N5CCOCC5)n4)cc3)cc2)CC1`: the neurite formation score is 4.14 in the assay on Neuro-2a [1] and 3.09 in the assay on Neuro-2a [2].
Consider `Cc1cc(CN2CCN(c3c(Br)cnc4nc(-c5ccc(N6CCN(C)CC6)cc5)[nH]c34)CC2)no1`, for which the neurite formation score amounted to 4.47 with Neuro-2a [1] and 4.76 in the assay on Neuro-2a [2].
Take `O=C1NC(=O)C(c2cnc3ccccn23)=C1c1cn2c3c(cc(F)cc13)CN(C(=O)N1CCCCC1)CC2`: the neurite formation score is 3.47 in the assay on Neuro-2a [1] and -0.576 with Neuro-2a [2].
As to `N#CC[C@H](C1CCCC1)n1cc(-c2ncnc3[nH]ccc23)cn1`, the results for the neurite formation score with Neuro-2a [1] and in the assay on Neuro-2a [2] were 4.91 and 5.04, respectively.
For `O=C(COc1ccc(Cl)cc1)NC1CCC(NC(=O)COc2ccc(Cl)cc2)CC1` (stereo not drawn) [ISRIB (trans-isomer)], in that order: 4.54 and 4.42.
As to `COc1cc(C(=O)N2CCC(N3CCN(C)CC3)CC2)ccc1Nc1ncc2c(n1)N(C)c1ccccc1C(=O)N2C`, the neurite formation score in the assay on Neuro-2a [1] turned out to be 4.36; with Neuro-2a [2] it was 4.92.

For the origin of these results see the supplement of paper PMC8047044.
